Data on seven sequences can be found in the supplement of paper PMC6555819.

Test in all cases: PBM binding z-score (relative to random genomic background probes); higher = stronger binding; sequences stand for … in GC…GCGATTGACAGCGTAGAATGAAGG
Experiment [1] has as its system RARb homodimer (NR concentration 270 nM). In a few lines: (§1)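 The probes on custom Agilent 4×180K protein-binding microarrays were double-stranded, with 34-nt variable regions bearing direct-repeat seeds, single-nucleotide variants, half-site ablations and random human genomic background sequences. Incubation lasted 1 h with ligand-free nuclear receptor dimers in PBS pH 7.4, 2% milk, 0.02% Triton X-100, 1 mM DTT, 0.2 mg/mL BSA and 0.4 mg/ml salmon testes DNA. Antibodies against each partner (one per run) detected bound dimers, and fluorescence scans were regression-normalized. Binding z-scores take the random background probes as reference.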

The subject of experiment [2] is RARg:RXRa (NR concentration 270 nM, RXRa partner concentration 90 nM). In a few lines: as §1
Experiment [3] deals with RARg homodimer (NR concentration 270 nM). In a few lines:
as §1

In experiment [4] the test system is RXRa DBDmut IVT, anti-RXR (DBD mutation: RXRa K156A/R161A, NR concentration 90 nM). In a few lines: as §1
Experiment [5] deals with RXRa homodimer (NR concentration 180 nM). In a few lines: as §1
The subject of experiment [6] is THRa:RXRa (NR concentration 90 nM, RXRa partner concentration 90 nM). In a few lines:
as §1

In experiment [7] the test system is THRa homodimer (NR concentration 90 nM). In a few lines: as §1
In experiment [8] the test system is VDR homodimer (NR concentration 270 nM). In a few lines:
as §1

As for CCTGCTAGGTCATGGTCAGTTAATCTACAGTATG, the PBM binding z-score in experiment [1] was found to be 3.11; in experiment [2], 4.04; in experiment [3] it was 5.07; in experiment [4] it was 2.12; in experiment [5], 3.12; in experiment [6], 3.23. Moreover, the PBM binding z-score in experiment [7] is 1.57; in experiment [8], 0.435.

As for ACTATTAGTTGAGACAAGGGCAACCGATAGGTTG, the PBM binding z-score in experiment [1] was 1.01; in experiment [2] it was 0.568; in experiment [3] it was 0.799; in experiment [4], 0.0242; in experiment [5], 0.407; in experiment [6], 1.96. Also, the PBM binding z-score in experiment [7] is -0.191; in experiment [8], 0.496.

Take TCTAGTTGGTCACGGAGGTCACACCCGACGGGTA: the PBM binding z-score stood at 3.93 in experiment [1]; 4.53 in experiment [2]; 4.61 in experiment [3]; 0.865 in experiment [4]; 4.68 in experiment [5]; 3.44 in experiment [6]. Also, the PBM binding z-score in experiment [7] stood at 2.28; in experiment [8], 3.22.

Take TCTAGCAGGCCCGAGGGTCACTCAAGAGGTACGG: the PBM binding z-score was 2.43 in experiment [1]; 2.27 in experiment [2]; 1.72 in experiment [3]; 0.126 in experiment [4]; 2.42 in experiment [5]; 1.67 in experiment [6]. For the same sequence, the PBM binding z-score in experiment [7] was -0.376; in experiment [8] it was 0.268.

On to CCTGCTAGGTCATGGTCAGCTCATCTACAGTATG, for which the PBM binding z-score in experiment [1] is 3.46; in experiment [2], 3.88; in experiment [3], 4.57; in experiment [4] it was 1.95; in experiment [5] it was 2.65; in experiment [6] it was 3.24. For the same sequence, the figures for the PBM binding z-score in experiment [7] and in experiment [8] were 1.26 and 0.458, respectively.

Regarding GCTAGTTGGTCAGTAAAAGGTCCCACACCGGTCG, the PBM binding z-score in experiment [1] was 1.08; in experiment [2], 0.163; in experiment [3] it was 0.286; in experiment [4] it was -0.751; in experiment [5] it was -0.112; in experiment [6], -0.281. Moreover, the PBM binding z-score was -0.0359 in experiment [7] and -0.387 in experiment [8].

GCTGGGAGGACAAGGTCAGAGCTTTGTCCGTAGA: the PBM binding z-score was determined as 3.21 in experiment [1]; 3.33 in experiment [2]; 3.55 in experiment [3]; 0.766 in experiment [4]; 2.49 in experiment [5]; 3.31 in experiment [6]. The values for the PBM binding z-score in experiment [7] and in experiment [8] were 1.8 and 0.796, respectively.
